Experimental data taken from the supplement of paper PMC6555819.

Each sequence was assayed on VDR:RXRa (NR concentration 270 nM, RXRa partner concentration 90 nM) (assay: PBM binding z-score (relative to random genomic background probes); higher = stronger binding; sequences stand for … in GC…GCGATTGACAGCGTAGAATGAAGG).
Description: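 Protein-binding microarray (Agilent 4x180K custom design, double-stranded 60-nt probes: 5' GC cap, 34-nt variable region, 24-nt constant primer region; full probe sequence given). Purified or IVT nuclear receptor:RXRα heterodimers (3:1 NR:RXRα, mostly 270:90 nM) or homodimers were incubated for 1 h in PBS with 2% milk and no ligand, then detected with Alexa488 antibodies. Fluorescence from o1-orientation probes (~5 replicates averaged) was converted to z-scores against 500 random hg19 background probes. Variable regions are seed direct-repeat (DR0–DR5) sites, all their single-nucleotide variants and half-site ablations.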
AGTCAAAGTTCATCTAGGTAACGTTAGATATGCT showed a PBM binding z-score of 5.11. For GGAGCGAGGGCATTCGAGTTGATAGCATGGCGAT, the PBM binding z-score was 3.31. ACTATTAGTTGAGACGAGGACAACCGATAGGTTG gave a PBM binding z-score of 0.286. With CCTATTAGTTGACCATAAGGGCAACCGAAGCTCG the PBM binding z-score was 1.22. With TAGCCTAGGTCATTCAGGGGCCAGTAAAGAAAGC the PBM binding z-score was 3.21. CCTACCGGGCCAAAGGTCATTGATTCCAATGCTC gave a PBM binding z-score of 4.8. In the case of CCTCGGAGGACAACAGGAGGTCAGAGCCGCCAGA, the PBM binding z-score is reported as 1.58. With CCTACTGGGCCATTAGGTCATTGATATCAACGTT the PBM binding z-score was 1.47. TGAATGAGGTTATAAAATCAGGGAACGTTGCAAA showed a PBM binding z-score of 0.918. With CCTACTGGGCTATTCAGAGGTCATTGATCATATG the PBM binding z-score was 3.57. CAGTCTAGGTCAGGGCCAGTATAGGAGGAACGTT showed a PBM binding z-score of 0.403. GGAACGAGGGCAGTCGAGTTGATAGCATGGCGAT was tested, and the PBM binding z-score was 1.22. TCTCGGAGGACACGAAAGGTCATAGCTCGACATC was tested, and the PBM binding z-score was 4.71. Work on ACTAGCAGGCCAAGTTCGGGTCACTCAAACAAAG yielded a PBM binding z-score of 2.43. With CATTACGGGTCACTCCAGGTTATAGCATCGGAGT the PBM binding z-score was 4.52. In the case of CAGCCTAGGTCAGGGCCACTATAGGAGGAACGTT, the PBM binding z-score is reported as 0.305. TCGAGTAGGTTAGTCCGGGCATTCAGCCAACATA showed a PBM binding z-score of 0.223. GGGACGAGGGCATTCGAGTTGATAGCATGGCGAT showed a PBM binding z-score of 3.62. GCGACTGGGGCATCAGCAGGTTATCATAACTTAA gave a PBM binding z-score of -0.0496. TCATATAGGTAAACAGGTGAAAGTCCGTAAGTTA gave a PBM binding z-score of 1.27. CAGCCTAGGTCAGGGTCAGTATAGGAGGAACGTT was tested, and the PBM binding z-score was 2.7. Sequence ACGGACAGGTGAGTGAAGGTAACTCAGCTGGACG has a PBM binding z-score of -0.381. TCTTGTAGATCAGGCAGGTTAAGAAAGCCTGAGT showed a PBM binding z-score of 0.268. With TAGCCTAGGTCATGGGACAGTATACCACGCGAAC the PBM binding z-score was 2.17. GTACCAAGGTGAATAGGTCGTTGCTGAGTAGGCG gave a PBM binding z-score of 0.644. In the case of CAAACTAGGTCACTGGAAGGTCAAAGTCCGCATG, the PBM binding z-score is reported as 5.33. In the case of CCTACTGGGCCACGAGAGGTCATTGATTCAGTGA, the PBM binding z-score is reported as 4.45. GTTACAGGGTCAGCTAGAGGCCAGAGTATGGAAA gave a PBM binding z-score of 3.39. TGAATGAGGATATAAGATCAGGGAACGTTGCAAA gave a PBM binding z-score of -0.113. CGAACTAGGTCAAGGACAGTGATTCTCCGCACGC was tested, and the PBM binding z-score was 1.48. For CCTAGCAGGCCAGGGTTACTCAAGCATTTCGCTT, the PBM binding z-score was -0.412. GCTAGCAGTCCATTTGGGTCACTCAATGACGGGC was tested, and the PBM binding z-score was 0.562. Sequence ACTAGCAGGCCAAGTTTGAGTCACTCAAACAAAG has a PBM binding z-score of -0.614. In the case of GGAACGAGGGCAAAGTTGATAGCTTCTGTCGACG, the PBM binding z-score is reported as 1.09. In the case of AGAATGACGTTATTAAGATCAGGGAATTGCGGTC, the PBM binding z-score is reported as -0.00436. ACTATTAGTTGACTTAGGGCAACTGATACGACGC gave a PBM binding z-score of 0.239. AGGCAAAGTTCACTAGGTAACGTAAGATTCAGCT showed a PBM binding z-score of 3.88. GCACACAGGTGAAACGCAGGTAACTCAGGGTGGC gave a PBM binding z-score of -0.336. Sequence ATCGAAAGGTCGATGGTGAGTATACCCACCCGAA has a PBM binding z-score of 1.78. TCATATAGGTAAATGCTAGGTGAACGTCCGATCT was tested, and the PBM binding z-score was 0.914.
